Measured values reported in PubChem BioAssay AID1347418 (Sanford-Burnham Center for Chemical Genomics, 2020).
The campaign covered roughly 1,300 compounds. About 750 (58%) were called active. This is one part of the list. Values without a mark were called inactive.

These compounds were tested against Sulfhydryl oxidase 1 (Homo sapiens) (UniProt O00391) (assay: inhibition of human sulfhydryl oxidase QSOX1 – biochemical, ROS-Glo H2O2 luminescence, HTS, primary screen (AID 1347418)). Conditions: recombinant QSOX1, ROS-Glo H2O2 luminescence; at 12.5 µM; hits give high values; active = any value above zero.
Sequence of Sulfhydryl oxidase 1 (Homo sapiens) (O00391 whole entry, looked up): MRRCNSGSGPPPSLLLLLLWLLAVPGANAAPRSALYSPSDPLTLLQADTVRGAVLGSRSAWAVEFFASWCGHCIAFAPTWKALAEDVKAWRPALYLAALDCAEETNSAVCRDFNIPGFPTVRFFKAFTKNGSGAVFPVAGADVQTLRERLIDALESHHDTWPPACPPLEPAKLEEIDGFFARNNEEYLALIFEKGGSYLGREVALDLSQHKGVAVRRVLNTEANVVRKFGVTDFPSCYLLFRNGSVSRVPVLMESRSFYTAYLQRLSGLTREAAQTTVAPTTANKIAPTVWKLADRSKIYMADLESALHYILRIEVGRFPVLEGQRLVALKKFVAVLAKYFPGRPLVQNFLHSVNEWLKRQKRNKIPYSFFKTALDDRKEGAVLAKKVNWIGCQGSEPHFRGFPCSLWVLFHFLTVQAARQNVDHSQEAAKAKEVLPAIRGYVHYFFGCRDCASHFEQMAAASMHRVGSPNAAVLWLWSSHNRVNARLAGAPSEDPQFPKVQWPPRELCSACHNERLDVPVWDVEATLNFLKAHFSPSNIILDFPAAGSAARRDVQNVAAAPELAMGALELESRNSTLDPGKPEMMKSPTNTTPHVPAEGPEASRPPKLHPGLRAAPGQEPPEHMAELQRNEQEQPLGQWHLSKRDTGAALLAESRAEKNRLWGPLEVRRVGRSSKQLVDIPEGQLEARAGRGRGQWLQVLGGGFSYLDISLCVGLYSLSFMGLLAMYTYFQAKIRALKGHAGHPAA

Row | Structure (SMILES) | inhibition
1 | CCOC(=O)C(C)Oc1cccc2c(=O)n(CC(=O)Nc3ccc4c(c3)OCCO4)ccc12 (stereo not given) | -3.2%
2 | CC1(C)NC(=O)N(c2ccc([N+](=O)[O-])c(C(F)(F)F)c2)C1=O | -0.4%
3 | O.O.[NH2-].[NH2-].[NH2-].[NH2-].[NH2-].[NH2-].[NH2-].[NH2-].[NH2-].[NH2-].[NH2-].[NH2-].[NH2-].[NH2-].[Ru].[Ru].[Ru] | 20.7% (active)
4 | O=C(O)CCC(C(=O)O)N1C(=O)c2ccccc2C1=O (stereo not given) | -1%
5 | CC(C)(C)C(=O)Oc1ccc(S(=O)(=O)Nc2ccccc2C(=O)NCC(=O)O)cc1 | -1%
6 | C=C1C(=O)O[C@@H]2[C@H]3O[C@]3(C)CCC=C(C)CC[C@@H]12 | 0.5% (active)
7 | O=C1c2ccccc2-c2n[nH]c3cccc1c23 | 12.7% (active)
8 | COc1ccccc1N1CCN(CCCCN2C(=O)c3ccccc3C2=O)CC1 | 3.6% (active)
9 | O=C(/C=C/c1ccc(O)c(O)c1)OCCc1ccccc1 | 19.7% (active)
10 | NCCS(=O)O | -0.7%
11 | O=C(O)CCC(=O)N1CCCC1C(=O)O (stereo not given) | 4.1% (active)
12 | CC(CN(C)C)CN1c2ccccc2CCc2ccccc21 (stereo not given) | 2% (active)
13 | Oc1ccc(-c2nc(-c3ccc(F)cc3)c(-c3ccncc3)[nH]2)cc1 | 31.8% (active)
14 | Cc1ccc(C(=O)Nc2ccc(S(=O)(=O)[O-])c3c2C(S(=O)(=O)[O-])=[C+]C(S(=O)(=O)O)=[C+]3)cc1NC(=O)c1cccc(NC(=O)Nc2cccc(C(=O)Nc3cc(C(=O)Nc4ccc(S(=O)(=O)[O-])c5c4C(S(=O)(=O)[O-])=[C+]C(S(=O)(=O)O)=[C+]5)ccc3C)c2)c1 | -5.3%
15 | CC(N)C1CCC(C(=O)Nc2ccncc2)CC1 (stereo not given) | 4.4% (active)
16 | CN=C(NC#N)NCCSCc1nc[nH]c1C | 3.1% (active)
17 | Brc1c(NC2=NCCN2)ccc2nccnc12 | -3.8%
18 | N[C@H](C(=O)O)[C@H](Cc1ccccc1)C(=O)O | 0.5% (active)
19 | Cc1oncc1C(=O)Nc1ccc(C(F)(F)F)cc1 | 6.7% (active)
20 | C[C@](Cc1ccc(O)c(O)c1)(NN)C(=O)O | 10.8% (active)
21 | CN1CCN(CCCN2c3ccccc3Sc3ccc(C(F)(F)F)cc32)CC1 | 27.4% (active)
22 | Cc1ccccc1/C=C/C1=NCCN1 | 0.5% (active)
23 | O=C(O)c1cc([N+](=O)[O-])ccc1NCCCc1ccccc1 | 2.3% (active)
24 | [Li+] | 0%
25 | O=c1c(O)c(-c2cc(O)c(O)c(O)c2)oc2cc(O)cc(O)c12 | 25.8% (active)

Row | Structure (SMILES) | inhibition
26 | COc1cccc(C(=O)NCCN2CCN(c3ccc(Cl)cc3)CC2)c1 | 21.7% (active)
27 | Oc1cc(O)cc(/C=C/c2ccc(O)c(O)c2)c1 | 44% (active)
28 | CCCN(CCC)C(=O)C(CCC(=O)O)NC(=O)c1ccccc1 (stereo not given) | -6.3%
29 | Clc1nccc2c1ccc1ccccc12 | -1.8%
30 | O=C(O)C1=CCNCC1 | -1.6%
31 | O=C(O)Cc1c[nH]c2ccc(O)cc12 | 15.6% (active)
32 | C[C@](N)(Cc1ccc(O)cc1)C(=O)O | -2.7%
33 | Nc1nc(N)c2nc(-c3ccccc3)c(N)nc2n1 | -0.8%
34 | N=C(N)N1CCc2ccccc2C1 | -3.7%
35 | CC(C)NC[C@H](O)c1ccc(O)c(O)c1 | 1.4% (active)
36 | CC(=O)N[C@@H](CS)C(=O)O | 1.8% (active)
37 | CCc1ccc(/C=C2/SC(=S)NC2=O)cc1 | -3%
38 | O=C(O)C1CN(CCCP(=O)(O)O)CCN1 (stereo not given) | 2.1% (active)
39 | CC(C)(C)c1ccc(S(=O)(=O)/C=C/C#N)cc1 | 1.2% (active)
40 | CCCn1cnc2c1c(=O)n(CCCCC(C)=O)c(=O)n2C | 2.6% (active)
41 | O=C(c1ccccc1)c1ccc2n1CCC2C(=O)O (stereo not given) | -5%
42 | O=c1[nH]ccc2c(O)cccc12 | 4.1% (active)
43 | O=C1O/C(=C/Br)CCC1c1cccc2ccccc12 (stereo not given) | 2.5% (active)
44 | NC(N)=NC(=O)Cc1c(Cl)cccc1Cl | -6.8%
45 | N#C/C(=C\c1ccc(O)c(O)c1)C(=O)c1ccc(O)c(O)c1 | 17.4% (active)
46 | CN1C2CCC1CC(OC(c1ccccc1)c1ccccc1)C2 (stereo not given) | -10.1%
47 | CCN(CC)CCNC(=O)c1ccc(N)cc1 | -7.4%
48 | CCN(CC)c1ncnc2c1ncn2[C@@H]1O[C@H](COP(=O)(O)OP(=O)(O)C(Br)(Br)P(=O)(O)O)[C@@H](O)[C@H]1O | -1%
49 | CCOC(=O)N1CCC(=C2c3ccc(Cl)cc3CCc3cccnc32)CC1 | -1.5%
50 | Cc1nc2sccn2c(=O)c1CCN1CCC(=C(c2ccccc2)c2ccc(F)cc2)CC1 | 1.2% (active)
